ALDH1A1 inh: qHTS Assay for Inhibitors of Aldehyde Dehydrogenase 1 (ALDH1A1). actives 7.3% (n = 220,000). Aldehyde dehydrogenase 1A1 (Homo sapiens), P00352. Potency, µM (series often up to 75.3 µM), inactives show top-dose activity, negative = inhibition, most hits filed as inhibitors. Purified ALDH1A1, NADH fluorescence, propionaldehyde substrate; active = well fitted inhibition curve with a large enough effect, not every such curve was filed as active; inconclusive = small, poorly fitted or top-dose-only effect, or another doubt; inactive = no such curve, though single readings can be large or run the other way;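 note: potency is the fitted concentration of half-maximal effect; plate controls were no enzyme wells and a reference inhibitor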
Sfp PPTase inh: qHTS Assay for Inhibitors of Bacillus subtilis Sfp phosphopantetheinyl transferase (PPTase). Biochemical Sfp PPTase activity, qHTS. 4'-phosphopantetheinyl transferase ffp (Bacillus subtilis), Q9F4F7. Potency, µM, without a hit: largest response in the series, negative = inhibition, hits mostly inhibitors. actives 3.5% (n = 310,000). AID 1490, 2009;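 note: the enzyme is Sfp with the accession as filed and its product quenches rhodamine fluorescence; potency is the fitted concentration of half-maximal effect; 0% = enzyme reaction without inhibitor and -100% = no enzyme wells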
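Fluorescence-quenching assay with 15 nM Sfp, 5 uM rhodamine-CoA and 12.5 uM BHQ-2-labelled ybbR peptide in pH 7.6 Hepes/MgCl2 buffer. Enzyme was pre-incubated with compound for 15 min at room temperature. Rate was taken from the 30-min fluorescence change (525/598 nm).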
LMNA splice mod: qHTS Assay for Modulators of Lamin A Splicing; HeLa LMNA splicing GFP/RFP minigene ratio, 48 h; Potency, µM (series often up to 46.1 µM), for the others: at the top dose ratio change, negative = inhibition, most hits filed as inhibitors; actives 0.01% (n = 200,000); AID 1487, 2009; active = well fitted inhibition curve with a large enough effect in the signal ratio, with a control signal flat, not every such curve was filed as active; inconclusive = small, poorly fitted or top-dose-only effect, or effect the other way, or a change in a side signal; the % refers to the signal ratio; note: potency is the fitted concentration of half-maximal effect; % is set by controls: 0 for no effect and ±100 for the full control effect
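S3 HeLa cells stably expressing lamin A-EGFP splicing minigene plus DsRed2, 600 cells/well, 48 h compound exposure at 37C. Laser-scanning cytometry; analysed as GFP (500-530 nm)/RFP (575-640 nm) total intensity ratio; 0.5% DMSO vehicle.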
JMJD2E inh: qHTS Assay for Inhibitors of Human Jumonji Domain Containing 2E (JMJD2E); Lysine-specific demethylase 4E (Homo sapiens), B2RXH2; JMJD2E catalytic domain, FDH-coupled NADH fluorescence (FDH is formaldehyde dehydrogenase); Potency, µM (titrated, usually from 57.1 µM), for the others: top-dose activity change, negative = inhibition, most hits filed as inhibitors; actives 1.6% (n = 230,000); AID 2147, 2009; active = well fitted inhibition curve with a large enough effect, not every such curve was filed as active; inconclusive = small, poorly fitted or top-dose-only effect, or another doubt; inactive = no such curve, though single readings can be large or run the other way;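 note: potency is the fitted concentration of half-maximal effect; 0% = wells with enzyme and -100% = buffer wells without enzyme; nearly all actives have a fitted effect of over 50% in size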
Target sequence (B2RXH2 1-337 limits assumed): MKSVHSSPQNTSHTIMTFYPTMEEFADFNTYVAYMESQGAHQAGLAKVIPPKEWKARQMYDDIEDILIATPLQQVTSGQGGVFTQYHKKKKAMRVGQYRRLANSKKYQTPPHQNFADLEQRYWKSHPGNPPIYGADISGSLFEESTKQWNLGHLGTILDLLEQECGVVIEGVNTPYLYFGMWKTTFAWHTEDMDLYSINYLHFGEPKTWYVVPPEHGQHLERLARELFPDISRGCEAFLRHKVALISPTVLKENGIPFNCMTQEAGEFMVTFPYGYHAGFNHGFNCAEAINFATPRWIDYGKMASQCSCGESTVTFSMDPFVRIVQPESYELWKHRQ
G9a block: qHTS Assay for Inhibitors of Histone Lysine Methyltransferase G9a; Histone-lysine N-methyltransferase EHMT2 (Homo sapiens), Q96KQ7; G9a H3K9 monomethylation, AlphaScreen, 2 h; Potency, µM (series often up to 102 µM), for inactives: top-dose activity, negative = inhibition, actives largely listed as inhibitors; actives 8.8% (n = 350,000); AID 504332, 2011; note: potency is the fitted concentration of half-maximal effect; % is set by controls: 0 for no effect and ±100 for the full control effect; nearly all actives have a fitted effect of over 75% in size
Target sequence (Q96KQ7 913-1193 limits assumed): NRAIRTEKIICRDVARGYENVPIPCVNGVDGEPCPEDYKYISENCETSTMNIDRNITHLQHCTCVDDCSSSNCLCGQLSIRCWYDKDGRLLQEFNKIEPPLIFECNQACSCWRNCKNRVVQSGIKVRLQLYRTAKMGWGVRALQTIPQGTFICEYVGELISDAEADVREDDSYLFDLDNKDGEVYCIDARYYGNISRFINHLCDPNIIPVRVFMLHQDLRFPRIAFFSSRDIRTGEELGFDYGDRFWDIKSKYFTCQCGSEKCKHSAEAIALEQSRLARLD
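Signal arises when biotinylated H3K9 peptide, once monomethylated, bridges streptavidin donor and antibody-captured acceptor beads. Enzyme at 20 nM was preincubated 15 min with test compounds; peptide 500 nM and SAM 20 uM then reacted for 2 h.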
miR-21 reporter: qHTS Assay for Modulators of miRNAs and/orActivators of miR-21 | HeLa miR-21 FLuc reporter, luciferase, 48 h | Potency, µM (doses to about 38.3 µM), for the others: top-dose activity change, positive = activation, actives largely listed as activators | 340,000 tested, under 10 active;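 note: % of control where 0% means no effect; miR-21 action dims this reporter so a rising signal means less miR-21 action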
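HeLa cells endogenously expressing miR-21, stably carrying CMV-driven firefly luciferase with a downstream miR-21 binding site, 2000 cells/well. Titrations up to approximately 40 uM, 48 hours; luciferase luminescence read.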
Starred values were filed as active, the others as inactive; ? = inconclusive; · = no result shown; [ ] = another dose, or the depositor's remark. Shown are actives, neighbours in structure and some others; about 13% of the full set was active somewhere. Unless noted, calls come from the whole dose curve; as a rule, active = well fitted curve in the direction sought with a large enough effect; inconclusive = small, poorly fitted or top-dose-only effect, or another doubt; inactive = no such curve, though single readings can be large; an effect the other way counts as inactive or inconclusive.

SMILES | ALDH1A1 inh | Sfp PPTase inh | LMNA splice mod | JMJD2E inh | G9a block | miR-21 reporter
CC[n+]1c(/C=C(/C)SC)sc2ccccc21 | ? | ? | ? | -7.7% | 44.7µM* | -0.3%
CCC(C(=O)NCC1CCCO1)N(C(=O)c1snc(C(N)=O)c1N)c1ccc(Cl)cc1 (stereo not drawn) | · | 7.1% | · | · | -1.2% | -0.2%
CCc1cc2c(nc1CC)CCN(CC/C(C)=N/OC[C@@H](O)COCc1ccco1)C2 | 16.0%[13.5 µM] | 1.1% | · | · | · | ·
C/C(=N/Nc1ccnc2cc(Cl)ccc12)c1ccc(N)cc1 | · | · | · | · | 1.78µM* | ·
COC(=O)c1ccc(C2/C(=C(/O)c3ccc(OC)cc3)C(=O)C(=O)N2Cc2ccco2)cc1 (stereo not drawn) | 17.8µM* | 22.4µM* | ? | ? | 44.7µM* | -11.4%
CCCS(=O)(=O)c1nc(S(=O)(=O)c2ccc(C)cc2)c(NCCN2CCOCC2)s1 | 14.1µM* | -12.2% | 1.6% | 4.4% | -7.2%[12.7 µM] | -4.9%
COc1cccc(CNC(=O)Cc2c(C)c3c(cc(C)c4c(C)c(C)oc43)oc2=O)c1 | · | · | · | · | -2.1%[59 µM] | 7.0%
CC1CC2=C(NC(=S)NC2c2cccc(F)c2)/C(=C/c2cccc(F)c2)C1 (stereo not drawn) | 1.26µM* | -4.1% | ? | ? | 31.6µM* | 10.8%
COc1ccc(NC(=O)N2CCN(c3nc(-c4cccc(OC)c4)cs3)CC2)cc1 | ? | 3.3% | ? | -2.2% | 12.6µM* | 23.5%
O=C1/C(=C\c2cc([N+](=O)[O-])ccc2O)SC(=S)N1Cc1ccc(Cl)cc1 | · | ? | · | · | 20µM* | 11.5%
Cc1ccc(N(C)C(=O)Cn2cc(S(=O)(=O)N3CCCC3)c(S(=O)(=O)N3CCCC3)c2)cc1 | · | · | ? | · | -11.3%[59 µM] | -1.2%
N#Cc1cccc(CS(=O)(=O)c2nc3ccccc3s2)c1 | 14.1µM* | -9.5% | · | 3.3% | · | ·
Cc1cc(C)n(CC(=O)N/N=C/c2ccccn2)n1 | -10.8% | 17.8µM* | 10.1% | 3.0% | 0.708µM* | 7.2%
CCCCCn1c(CN(C)Cc2ccccc2)nc2c1c(=O)n(C)c(=O)n2C | 10µM* | 5.2% | ? | -1.4% | -12.1%[12.7 µM] | 23.8%
CCc1ccc(CNC(=O)c2cc3c(=O)n(Cc4cccs4)ccc3nc2C)cc1 | · | · | 2.3%[46 µM] | · | 17.4%[59 µM] | -9.1%
C=CCn1c(-c2ccccc2)n[nH]c1=S | -12.2% | 5.01µM* | 0.6% | 7.1% | 61.2%[59 µM] | 0.2%
CN(C)c1ccc(/C=[N+](\[O-])C(C)(C)/C=N/O)cc1 | 22.4µM* | 2.6% | 11.0% | -5.8% | ? | -5.9%
CCOc1ccc(NC(=O)Nc2c(C)n(C)n(-c3ccccc3)c2=O)cc1 | · | 15.3% | · | · | 4.6%[2.33 µM] | 6.4%
O=C(CCc1nc2cccnc2n1Cc1cccs1)Nc1cccc(Cl)c1 | · | · | · | · | 7.7%[59 µM] | 8.4%
CC(=O)Nc1ccc(S(=O)(=O)Nc2nc3ccccc3nc2Nc2ccc(S(N)(=O)=O)cc2)cc1 | ? | 11.4% | -6.7% | ? | 44.7µM* | -8.2%
CC(=O)NCCNc1ncnc2ccc(-c3ccc(C(=O)N(C)C)cc3)cc12 | ? | -6.2% | 10.7% | ? | · | ·
Cc1ccc(CNC(=O)C2CCN(c3nc4ccccc4n(C)c3=O)CC2)cc1 | · | · | · | · | ? | -1.1%
COc1cc(/C=N/Nc2ccc(Cl)c(C(=O)O)c2)ccc1OC(=O)c1cccs1 | ? | -7.5% | -0.6%[46 µM] | -24.5% | 25.1µM* | -38.6%
O=C(NCc1ccccc1)c1ncn(Cc2ccccc2)c1C(=O)NCc1ccccc1 | · | · | · | · | -5.6%[2.33 µM] | ·
C=CCn1c(Cc2ccccc2)nnc1SCc1nc2ccccc2c(=O)[nH]1 | -10.6% | -20.4% | 7.6%[9.22 µM] | 2.8% | 50.1µM* | -0.7%
SMILES | ALDH1A1 inh | Sfp PPTase inh | LMNA splice mod | JMJD2E inh | G9a block | miR-21 reporter
CN(CC(=O)Nc1ccccc1Cl)C(=O)Cn1cc(C(F)(F)F)ccc1=O | · | · | · | · | -8.9%[2.33 µM] | ·
COc1ccc(S(=O)(=O)N2CCOCC2)cc1NC(=O)Cc1coc2cc(C)c(C)cc12 | · | 1.5% | · | · | 50.1µM* | -0.9%
Cc1ccc(S(=O)(=O)N2CCCCC2)cc1C(=O)NCc1ccccn1 | · | 10.8% | · | · | 14.0% | 0.4%
COc1ccccc1/C=C\C(=O)NCC(=O)N/N=C(/C)c1cccc([N+](=O)[O-])c1 | · | 5.3% | · | · | 79.4µM* | -13.0%
Cc1ccc2c(=O)c(C(=O)c3ccc(Cl)cc3)cn(CC(=O)Nc3ccc4c(c3)OCCO4)c2n1 | · | · | ? | · | -20.6%[59 µM] | -13.2%
Cc1ccc2nc(/C(C#N)=C/c3cccc(Br)c3)[nH]c2c1 | · | · | · | · | 37.7%[59 µM] | -0.7%
